Experimental findings from PubChem BioAssay are described below.

Experiment [1] in a line: rapamycin-like changes in RPL19A-GFP expression – cell-based, S. cerevisiae, multiplex flow cytometry, primary screen (AID 1862).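 Note: lower values mimic rapamycin by blocking the RPL19A rise seen in DMSO cells.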 The settings on record: S. cerevisiae RPL19A-GFP strain, flow cytometry fluorescence, 3 h; at 10 µM; stronger effect = lower value. For orientation: In flow cytometry, cells or beads pass a laser one at a time.
Experiment [2] can be described thus: TOR pathway GLN3 branch reporter MEP2-GFP changes – S. cerevisiae, multiplex flow cytometry, primary screen (AID 1867;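 active = GFP response, as percent of the DMSO control, above the screen-wide mean plus 3 SD, about 139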;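 note: median GFP channel fluorescence of barcode-gated MEP2-GFP cells measured by flow cytometry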). The settings on record: S. cerevisiae MEP2-GFP strain, 3 h, at 10 µM, stronger effect = higher value, 100% means same as DMSO wells.
The nature of experiment [3]: TOR pathway RTG branch CIT2 reporter changes – S. cerevisiae, GFP fusion, multiplex flow cytometry, primary screen (AID 1870;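 active = percent response above a set limit, the screen-wide mean plus 3 SD, cut at about 130% in these data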;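 note: barcoded CIT2-GFP strain pooled with four other GFP strains with rapamycin as positive control; median GFP fluorescence per well over plate mean of DMSO wells so 100% = DMSO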). The settings on record: S. cerevisiae CIT2-GFP expression, 3 h, at 10 µM, stronger effect = higher value.
A short description of experiment [4]: TOR pathway LAP4-GFP level changes – S. cerevisiae, multiplex flow cytometry, primary screen (AID 1873;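 active = GFP signal, as percent of the solvent control, above the screen mean plus 3 SD, about 149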). To be noted: S. cerevisiae LAP4-GFP expression, 3 h, at 10 µM, stronger effect = higher value.
The nature of experiment [5]: yeast AGP1-GFP level changes, GLN3 branch – cell-based, multiplex flow cytometry, S. cerevisiae, primary screen (AID 1887;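 active = GFP signal above the screen-wide mean plus 3 SD, that is over about 124.5% of the solvent control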;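 note: AGP1-GFP fusion strain of S. cerevisiae within a five-strain barcoded multiplex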). The settings on record: 3 h, at 10 µM, stronger effect = higher value.
A short description of experiment [6]: reduced mouse 2C T cell binding to pMHC/ICAM-1 vesicles – MLPCN validation set, flow cytometry, LFA-1/ICAM-1 modulator project, pilot screen (AID 2523;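 active = response below a set limit, under 55% cells CD8-positive and vesicle-bound, and CD8 cells' 90th-percentile brightness under 279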;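 for vesicle binding response: mean PE anti-B7-1 fluorescence of CD8+ cells relative to row control; 100% = QL9-loaded vesicles with DMSO vehicle in the same plate row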). The settings on record: 2C mouse CD8+ T cells, at 7 µM, stronger effect = lower value; double positive events: measured here: CD8+/vesicle+ event percentage.
The target of experiment [7] is Integrin beta-1 (Homo sapiens) + Integrin alpha-4 (Homo sapiens) (UniProt P13612+P05556). The experiment is described as follows: alpha4beta1 integrin LIBS antibody binding reduction – U937 cells, HUTS-21 mAb, flow cytometry, validation set, VLA-4 allosteric modulator project, pilot screen (AID 2674;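 active = inhibition above 50%, about 3 SD of the validation set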;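 note: antibody binding induced by the VLA-4 ligand LDV present at three times its Kd; 0% = LDV ligand with antibody and no compound and 100% = antibody without LDV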). The settings on record: HUTS-21 LIBS mAb binding, at 6.7 µM, stronger effect = higher value, binding induced by LDV ligand.
Integrin beta-1 (Homo sapiens) + Integrin alpha-4 (Homo sapiens), sequence (P05556 whole entry, looked up): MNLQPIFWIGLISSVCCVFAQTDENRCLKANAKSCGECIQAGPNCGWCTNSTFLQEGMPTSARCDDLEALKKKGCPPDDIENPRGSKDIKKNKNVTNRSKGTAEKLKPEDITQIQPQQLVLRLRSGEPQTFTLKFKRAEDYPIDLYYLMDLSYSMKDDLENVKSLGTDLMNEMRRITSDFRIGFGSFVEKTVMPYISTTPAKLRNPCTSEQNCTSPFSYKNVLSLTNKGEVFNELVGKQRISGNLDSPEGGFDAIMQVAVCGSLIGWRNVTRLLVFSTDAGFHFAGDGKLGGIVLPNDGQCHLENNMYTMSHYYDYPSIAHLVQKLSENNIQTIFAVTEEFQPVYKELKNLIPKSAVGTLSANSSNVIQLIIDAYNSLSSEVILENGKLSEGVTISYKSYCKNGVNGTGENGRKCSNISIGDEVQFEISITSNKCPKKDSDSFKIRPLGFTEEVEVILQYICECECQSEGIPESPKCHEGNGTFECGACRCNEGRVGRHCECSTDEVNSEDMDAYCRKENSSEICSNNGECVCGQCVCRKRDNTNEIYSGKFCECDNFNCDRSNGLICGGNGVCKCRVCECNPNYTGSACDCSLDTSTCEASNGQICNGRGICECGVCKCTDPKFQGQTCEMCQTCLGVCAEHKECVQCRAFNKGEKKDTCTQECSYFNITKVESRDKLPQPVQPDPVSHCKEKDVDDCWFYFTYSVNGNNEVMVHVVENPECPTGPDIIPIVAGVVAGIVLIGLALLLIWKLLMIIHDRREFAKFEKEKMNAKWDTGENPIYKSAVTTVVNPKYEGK
Integrin beta-1 (Homo sapiens) + Integrin alpha-4 (Homo sapiens), sequence (P13612 whole entry, looked up): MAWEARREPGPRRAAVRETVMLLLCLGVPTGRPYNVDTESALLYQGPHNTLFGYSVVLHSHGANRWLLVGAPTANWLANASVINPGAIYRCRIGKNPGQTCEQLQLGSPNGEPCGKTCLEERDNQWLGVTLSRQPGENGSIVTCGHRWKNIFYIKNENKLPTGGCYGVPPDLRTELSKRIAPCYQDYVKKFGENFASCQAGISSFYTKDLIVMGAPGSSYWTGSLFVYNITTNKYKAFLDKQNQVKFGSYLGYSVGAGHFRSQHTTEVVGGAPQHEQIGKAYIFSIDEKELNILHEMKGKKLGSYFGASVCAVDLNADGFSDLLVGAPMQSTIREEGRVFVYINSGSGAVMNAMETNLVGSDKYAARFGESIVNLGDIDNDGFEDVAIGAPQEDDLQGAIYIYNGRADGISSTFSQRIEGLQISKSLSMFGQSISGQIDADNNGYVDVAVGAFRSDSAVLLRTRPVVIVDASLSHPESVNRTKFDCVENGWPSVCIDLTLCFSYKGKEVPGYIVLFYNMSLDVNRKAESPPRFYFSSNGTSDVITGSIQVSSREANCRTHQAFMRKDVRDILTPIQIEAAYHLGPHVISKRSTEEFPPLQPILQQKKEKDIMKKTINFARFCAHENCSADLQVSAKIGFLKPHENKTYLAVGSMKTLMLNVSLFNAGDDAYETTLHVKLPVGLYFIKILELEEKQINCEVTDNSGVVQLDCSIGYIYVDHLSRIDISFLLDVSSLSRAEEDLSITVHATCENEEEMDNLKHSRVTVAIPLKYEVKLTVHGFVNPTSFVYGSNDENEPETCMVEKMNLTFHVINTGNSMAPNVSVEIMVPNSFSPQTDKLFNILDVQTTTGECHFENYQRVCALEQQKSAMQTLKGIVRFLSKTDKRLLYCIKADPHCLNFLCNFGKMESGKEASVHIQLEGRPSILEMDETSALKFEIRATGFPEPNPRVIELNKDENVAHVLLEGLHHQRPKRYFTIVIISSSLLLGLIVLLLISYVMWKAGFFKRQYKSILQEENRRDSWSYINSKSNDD

Experiment [8] in a line: calorie-restriction mimetic ROS inhibitors, yeast – validation compound set, pilot screen (AID 2706;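 active = superoxide response below 65% of plate, a cut near 3 SD across the whole screen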;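 note: yeast exposed to compound for one week at 30 degrees C before staining; 100% = mean of all compound wells on the same plate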). To be noted: S. cerevisiae aging, superoxide DHE fluorescence; at 10 µM; stronger effect = lower value.
Experiment [9] addresses Beta-adrenergic receptor kinase 1 (Homo sapiens) (UniProt P25098). The experiment is described as follows: GRK2 binders displacing RNA aptamer, biochemical, validation, human GRK2, bead flow cytometry (AID 488806;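 active = aptamer binding inhibition above 30%, about 3 SD of noise from non-fluorescent compounds; inactive = inhibition at or below 30%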). The settings on record: bead-bound GRK2, FAM-aptamer displacement, at 10 µM, stronger effect = higher value.
Experiment [10] concerns the target Beta-2 adrenergic receptor (Homo sapiens) (UniProt P07550). The experiment is described as follows: agonist-induced loss of surface beta2AR – cell-based, FAP fluorogen, flow cytometry, validation set, pilot screen (AID 504459;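 active = percent response above 42, roughly 3 SD of non-fluorescent test compounds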;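 note: agonist-driven loss of surface beta2AR via internalization measured by FAP dye flow cytometry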). To be noted: Am2.2-beta2AR cells, at 10 µM, stronger effect = higher value.
For experiment [11], the target named is AP-2 complex subunit beta (Homo sapiens) (UniProt P63010). The experiment is described as follows: beta-arrestin/AP2 interaction blockers – biochemical, validation set, GST-AP2 beads, flow cytometry, pilot screen (AID 504541;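 active = inhibition above 54%, about 3 SD of non-fluorescent compounds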;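 note: AP2 carries R879A mutation and is captured from E. coli lysate; bead-bound FITC arrestin peptide fluorescence measuring arrestin peptide binding to AP2; 0% = DMSO wells and 100% = excess unlabeled arrestin peptide control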). To be noted: FITC arrestin peptide, at 10 µM, stronger effect = higher value, AP2 beta2 appendage fragment, R879A mutant.
AP-2 complex subunit beta (Homo sapiens), sequence (P63010 whole entry, looked up, the tested form may be a part, one chain of several): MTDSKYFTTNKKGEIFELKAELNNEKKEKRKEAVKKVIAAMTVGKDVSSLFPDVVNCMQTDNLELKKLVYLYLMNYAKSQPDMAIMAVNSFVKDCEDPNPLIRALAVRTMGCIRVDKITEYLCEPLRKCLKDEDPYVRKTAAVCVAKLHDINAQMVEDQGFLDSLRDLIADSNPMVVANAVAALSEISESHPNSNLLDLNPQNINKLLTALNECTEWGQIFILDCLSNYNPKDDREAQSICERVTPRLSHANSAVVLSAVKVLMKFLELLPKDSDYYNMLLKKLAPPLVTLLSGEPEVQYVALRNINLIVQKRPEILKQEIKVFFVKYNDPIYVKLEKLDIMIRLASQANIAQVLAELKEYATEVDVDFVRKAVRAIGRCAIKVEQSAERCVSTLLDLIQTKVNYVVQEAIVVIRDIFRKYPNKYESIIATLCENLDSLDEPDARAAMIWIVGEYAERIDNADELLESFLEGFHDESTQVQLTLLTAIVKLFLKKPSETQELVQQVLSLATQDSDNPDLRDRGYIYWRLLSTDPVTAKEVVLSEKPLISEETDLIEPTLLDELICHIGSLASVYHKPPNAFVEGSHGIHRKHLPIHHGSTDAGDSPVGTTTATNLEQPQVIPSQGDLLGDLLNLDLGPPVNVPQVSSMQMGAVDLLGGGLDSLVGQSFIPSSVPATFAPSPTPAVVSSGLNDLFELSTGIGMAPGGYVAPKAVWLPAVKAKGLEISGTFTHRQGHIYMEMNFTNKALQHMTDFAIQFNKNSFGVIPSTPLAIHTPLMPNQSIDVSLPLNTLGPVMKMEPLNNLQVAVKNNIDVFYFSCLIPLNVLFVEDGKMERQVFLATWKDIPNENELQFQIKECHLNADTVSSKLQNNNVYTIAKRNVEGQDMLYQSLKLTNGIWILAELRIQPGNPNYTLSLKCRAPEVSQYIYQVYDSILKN
The nature of experiment [12]: cytosolic pH regulators acting via V-ATPase – S. cerevisiae, pHLuorin, HTS validation (AID 504600; in the data active = response above about 15%;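 note: plate controls were DMSO for no effect and reference compound for full effect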). To be noted: V-ATPase proton transport, at 10 µM, stronger effect = higher value.
For experiment [13], the system named is anti-desmoglein-3 scFv antibody binding to human DSG3. The experiment is described as follows: blockers of pathogenic pemphigus antibody–desmoglein-3 binding – biochemical, validation compound set, bead-based, flow cytometry, pilot screen (AID 588368;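 active = binding below the plate cutoff, the plate median minus 3 SD, with a reading above zero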;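 note: signal is the median channel fluorescence of bead-bound GFP antibody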). The settings on record: Protein G beads, DSG3-Fc, scFv-GFP binding, at 10 µM, stronger effect = lower value.
Experiment [14] can be described thus: Nile Red efflux blockade in pump-expressing yeast – validation compound set, multiplex, phenotypic, pilot screen (AID 588506;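 active = efflux inhibition above 0.42, the validation set average plus 4 SD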;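 note: Nile Red retained in cells so higher fluorescence means more efflux inhibition; 0 = negative control wells and 1 = enniatin B 25 µM full block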). To be noted: S. cerevisiae pump-expressing triplex, Nile Red efflux flow cytometry; at 10 µM; stronger effect = higher value; the pumps come from Candida albicans.
For experiment [15], the target named is ATP-binding cassette sub-family B member 6 (Homo sapiens) (UniProt Q9NP58). Put plainly: blockers of ABCB6-driven porphyrin uptake – K562-ABCB6 cells, flow cytometry, validation set, pilot screen (AID 588550;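 active = inhibition above the screen-wide mean plus 3 SD, about 51%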;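 note: 0% = DMSO wells and 100% = benzethonium chloride 70 µM positive control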). To be noted: K562-ABCB6 porphyrin accumulation, 1 h, at 10 µM, stronger effect = higher value.
ATP-binding cassette sub-family B member 6 (Homo sapiens), sequence (Q9NP58 whole entry, looked up): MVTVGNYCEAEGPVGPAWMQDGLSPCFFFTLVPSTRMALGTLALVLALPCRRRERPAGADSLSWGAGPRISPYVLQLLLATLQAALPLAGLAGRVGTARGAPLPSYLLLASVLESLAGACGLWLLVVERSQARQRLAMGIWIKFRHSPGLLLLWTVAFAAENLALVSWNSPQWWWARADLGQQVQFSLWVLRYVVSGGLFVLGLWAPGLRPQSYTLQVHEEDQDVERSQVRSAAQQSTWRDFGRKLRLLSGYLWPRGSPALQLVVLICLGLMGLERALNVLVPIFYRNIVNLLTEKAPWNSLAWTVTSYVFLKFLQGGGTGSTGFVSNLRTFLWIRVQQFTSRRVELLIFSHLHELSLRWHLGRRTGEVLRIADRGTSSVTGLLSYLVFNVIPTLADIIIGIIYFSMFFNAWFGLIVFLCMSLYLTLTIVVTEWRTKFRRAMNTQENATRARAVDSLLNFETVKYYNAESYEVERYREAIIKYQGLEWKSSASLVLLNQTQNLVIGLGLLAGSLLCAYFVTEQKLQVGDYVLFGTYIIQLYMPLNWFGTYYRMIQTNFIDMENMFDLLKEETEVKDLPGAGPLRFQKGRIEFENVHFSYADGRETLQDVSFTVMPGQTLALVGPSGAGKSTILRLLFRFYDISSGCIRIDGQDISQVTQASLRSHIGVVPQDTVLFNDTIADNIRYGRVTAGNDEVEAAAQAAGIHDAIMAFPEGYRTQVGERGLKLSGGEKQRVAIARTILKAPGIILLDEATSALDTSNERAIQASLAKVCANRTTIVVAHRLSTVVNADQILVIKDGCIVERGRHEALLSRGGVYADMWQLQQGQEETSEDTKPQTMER
The nature of experiment [16]: AML differentiation inducers, ER-HoxA9 marrow cells – cell-based, GFP/MAC1 double positive, flow cytometry, validation set, primary screen (AID 588685;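 active = differentiation response of at least 50%, scaled between solvent and reference control, from cells with both markers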;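 note: compound exposure lasts four days before antibody staining and flow analysis; 0% = DMSO wells and 100% = 5 µM fulvestrant positive control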). To be noted: stronger effect = higher value, normalized: vehicle 0, fulvestrant 100.

Inconclusive results are not listed. Activity calls are given as the source filed them. Cut-off read from the data, not from the text of the source, unless noted: active = percent of DMSO control GFP below about 86%; inactive = the rest, inconclusive results apart.

Beta-2 adrenergic receptor (Homo sapiens), sequence (P07550 whole entry, looked up): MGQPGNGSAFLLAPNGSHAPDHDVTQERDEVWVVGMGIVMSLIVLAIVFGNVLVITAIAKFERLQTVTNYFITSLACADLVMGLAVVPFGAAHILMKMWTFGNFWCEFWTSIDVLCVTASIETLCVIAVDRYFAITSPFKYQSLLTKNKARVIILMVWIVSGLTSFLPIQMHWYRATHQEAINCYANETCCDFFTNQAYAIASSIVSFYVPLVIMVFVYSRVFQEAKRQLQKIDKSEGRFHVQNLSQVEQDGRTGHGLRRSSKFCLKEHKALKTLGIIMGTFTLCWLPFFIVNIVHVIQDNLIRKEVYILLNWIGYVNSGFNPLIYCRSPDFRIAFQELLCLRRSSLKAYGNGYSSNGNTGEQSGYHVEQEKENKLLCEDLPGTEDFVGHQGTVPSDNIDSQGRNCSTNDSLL
Beta-adrenergic receptor kinase 1 (Homo sapiens), sequence (P25098 whole entry, looked up): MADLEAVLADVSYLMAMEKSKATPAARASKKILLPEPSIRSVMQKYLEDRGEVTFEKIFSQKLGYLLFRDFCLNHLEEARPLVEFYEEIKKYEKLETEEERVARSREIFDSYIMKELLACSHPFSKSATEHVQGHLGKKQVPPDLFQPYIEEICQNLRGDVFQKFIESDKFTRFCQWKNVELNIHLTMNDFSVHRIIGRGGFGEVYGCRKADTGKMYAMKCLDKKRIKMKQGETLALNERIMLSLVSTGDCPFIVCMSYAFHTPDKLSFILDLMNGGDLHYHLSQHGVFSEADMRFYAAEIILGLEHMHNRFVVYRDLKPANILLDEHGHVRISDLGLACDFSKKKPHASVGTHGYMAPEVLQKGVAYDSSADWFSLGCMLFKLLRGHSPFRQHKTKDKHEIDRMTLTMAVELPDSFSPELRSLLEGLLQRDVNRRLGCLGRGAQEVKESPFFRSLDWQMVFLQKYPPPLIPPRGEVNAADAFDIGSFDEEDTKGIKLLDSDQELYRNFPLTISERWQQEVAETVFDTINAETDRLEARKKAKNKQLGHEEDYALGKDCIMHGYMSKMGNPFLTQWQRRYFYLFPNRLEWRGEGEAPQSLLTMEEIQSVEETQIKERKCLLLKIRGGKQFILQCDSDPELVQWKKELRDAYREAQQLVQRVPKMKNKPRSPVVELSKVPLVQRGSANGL

Usually inhibition stands for the relative decrease from the control value, in per cent. With `CCOC(=O)Cn1c(C)cc(=O)c2ccccc21`, the percent of DMSO control GFP in experiment [1] is 97.6% (inactive). The GFP response vs DMSO in experiment [2] was 114% (inactive); in [4], 117% (inactive). Moreover, the percent response of DMSO control in [3] was 91% (inactive). In [5], the GFP response, % of DMSO is 103% (inactive). This molecule displayed a double positive events in [6] of 59.9%. Moreover, the vesicle binding response in [6] is 226% (inactive). The inhibition in experiment [7] is 10.5% (inactive); in experiment [11], 56.3% (active); in experiment [15], 0% (inactive). In experiment [8], the superoxide response (% of plate) is 103% (inactive). Besides, in experiment [9], the aptamer binding inhibition was 0% (inactive). In addition, the response in experiment [10] was 8.73% (inactive); in [12], -4.51% (inactive). For the same molecule, the binding (% of control) in experiment [13] was 92.6% (inactive). In addition, the efflux inhibition (fraction of control) in experiment [14] was 0.3 (inactive). Further, the differentiation response in experiment [16] is 114% (active).
As for `COc1ccc2cc(C3(C)NC(=O)NC3=O)ccc2c1` (stereo not given), in [1], the percent of DMSO control GFP is 95.8% (inactive). Besides, the GFP response vs DMSO is 116% (inactive) in [2] and 117% (inactive) in [4]. In experiment [3], the percent response of DMSO control was 87.2% (inactive). In addition, the GFP response, % of DMSO in experiment [5] was 99.7% (inactive). In [6], this molecule had a double positive events of 60.5%. Besides, in experiment [6], the vesicle binding response is 147% (inactive). Moreover, the inhibition in [7] was -9.98% (inactive); in experiment [11] it was -3.7% (inactive); in [15], 8% (inactive). Further, the superoxide response (% of plate) in experiment [8] was 104% (inactive). Moreover, the aptamer binding inhibition in experiment [9] was 2% (inactive). Further, the response in experiment [10] is 2.16% (inactive); in [12], -5.94% (inactive). Moreover, the binding (% of control) in experiment [13] was 99.7% (inactive). In addition, the efflux inhibition (fraction of control) in experiment [14] is -0.06 (inactive). The differentiation response in experiment [16] is 7.2% (inactive).
Consider `Cc1ccc2c(c1)C(CCN)C(=O)N2Cc1ccccc1` (stereo not given), for which the percent of DMSO control GFP in experiment [1] was 102% (inactive). Further, the GFP response vs DMSO in [2] was 104% (inactive); in [4] it was 96% (inactive). Moreover, the percent response of DMSO control in [3] was 109% (inactive). For the same molecule, the GFP response, % of DMSO in [5] was 101% (inactive). This molecule had a double positive events in experiment [6] of 66.6%. Besides, the vesicle binding response in experiment [6] is 234% (inactive). The inhibition in experiment [7] was -6.68% (inactive); in [11], 8.79% (inactive); in experiment [15], 1% (inactive). Further, in experiment [8], the superoxide response (% of plate) is 106% (inactive). Besides, the aptamer binding inhibition in experiment [9] was -4% (inactive). In addition, the figures for the response in experiment [10] and in experiment [12] were -2.03% (inactive) and 0.57% (inactive), respectively. Besides, the binding (% of control) in experiment [13] is 94.5% (inactive). Further, in [14], the efflux inhibition (fraction of control) was -0.14 (inactive). For the same molecule, the differentiation response in experiment [16] was -2.69% (inactive).
With `COc1ccccc1N1C(=O)C2CC(C)=C(C)CC2C1=O` (stereo not given), the percent of DMSO control GFP in experiment [1] was 103% (inactive). Besides, the GFP response vs DMSO in [2] is 102% (inactive); in [4], 85.2% (inactive). Besides, the percent response of DMSO control in experiment [3] was 99.3% (inactive). In experiment [5], the GFP response, % of DMSO is 104% (inactive). In [6], the double positive events is 63%. The vesicle binding response in [6] is 164% (inactive). Moreover, the inhibition is 19.7% (inactive) in experiment [7], -31.7% (inactive) in experiment [11] and 4% (inactive) in experiment [15]. In experiment [8], the superoxide response (% of plate) was 109% (inactive). For the same molecule, in experiment [9], the aptamer binding inhibition is 11% (inactive). The response in [10] is 4.23% (inactive); in experiment [12] it was 2.17% (inactive). In addition, the binding (% of control) in experiment [13] was 99% (inactive). Further, the efflux inhibition (fraction of control) in experiment [14] was -0.06 (inactive). In experiment [16], the differentiation response is -3.4% (inactive).
Take `Cc1ccc(NC(=O)CSc2nc(O)c(Cc3ccccc3)c(=O)n2-c2ccccc2)cc1`: the percent of DMSO control GFP in experiment [1] was 103% (inactive). The GFP response vs DMSO was 105% (inactive) in experiment [2] and 99.3% (inactive) in [4]. The percent response of DMSO control in [3] is 94.2% (inactive). In addition, the GFP response, % of DMSO in experiment [5] was 102% (inactive). Further, the double positive events in [6] amounted to 65%. For the same molecule, the vesicle binding response in experiment [6] was 210% (inactive). Besides, the inhibition is -6.68% (inactive) in [7], 16.9% (inactive) in experiment [11] and 9% (inactive) in experiment [15]. Also, the superoxide response (% of plate) in experiment [8] was 95.4% (inactive). In [9], the aptamer binding inhibition is 3% (inactive). In addition, the figures for the response in [10] and in [12] were 3.5% (inactive) and -1.44% (inactive), respectively. The binding (% of control) in [13] was 97.7% (inactive). Besides, in experiment [14], the efflux inhibition (fraction of control) is -0.17 (inactive). In experiment [16], the differentiation response was 1.22% (inactive).
